Shown are actives, neighbours in structure and some others; about 20% of the full set was active somewhere.
HCMV inh = human cytomegalovirus inhibition | HFF cells, HCMV-luciferase reporter, 72 h; active compounds read low | activity change, negative = inhibition, % at 57.5 µM | 410,000 compounds, 4.5% hits | AID 1259415; in the data active = activity change below about -60%; inconclusive = no clear call, values can overlap the other calls; inactive = above about -39%; also: % is scaled to controls: 0 for no effect and ±100 for the full control effect
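Compounds were evaluated in HFFs infected with an HCMV luciferase reporter virus (MOI 1 PFU/cell). Luciferase in lysates collected 72 h post infection served as the replication measure.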
Pf growth 96h = P. falciparum growth inhibition at 96 hours; AID 504834; P. falciparum luciferase reporter growth, 96 h; 320,000 compounds, 6.9% hits; Potency, µM (highest dose often 28.7 µM), for the others: top-dose activity change, negative = inhibition, hits mostly inhibitors; also: potency is read from the fitted curve at half-maximal effect; % is scaled to controls: 0 for no effect and ±100 for the full control effect
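Erythrocytes infected with luciferase-expressing P. falciparum were dispensed at 2% hematocrit and 0.05% parasitemia (final), then incubated with compounds 96 hours at 37 C in 5% CO2. Luminescence after detection reagent addition reported growth.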
Pf growth 48h = P. falciparum growth inhibition at 48 hours (one generation); P. falciparum luciferase growth in erythrocytes, 48 h; Potency, µM (doses to about 28.7 µM), for the others: top-dose activity change, negative = inhibition, most hits filed as inhibitors; 310,000 compounds, 5.9% hits; AID 504832; also: potency is read from the fitted curve at half-maximal effect; % is scaled to controls: 0 for no effect and ±100 for the full control effect
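Erythrocytes infected with P. falciparum carrying an integrated firefly luciferase reporter (2% hematocrit, 0.1% parasitemia final) were exposed to compounds in RPMI 1640 with 0.5% Albumax at 37 C, 5% CO2. Growth inhibition was scored as reduced luminescence.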
Cycloheximide cs = affects cycloheximide protein synthesis inhibition readout, counter-screen; max response, %; 300,000 compounds, 12% hits; cell reporter, cycloheximide protein synthesis inhibition counterscreen; in the data active = max response mostly above about 13%, no sharp cut-off; inactive = mostly below about 14%; also: read at 38.3 µM for the half of the compounds with a filed dose; 0% is about no effect
Shiga toxin inh = inhibitors of Shiga toxin in Vero cells | AID 2315 | 290,000 compounds, 9.2% hits | inhibition, % at 38.7 µM | Vero cells, Shiga toxin protein synthesis inhibition reporter; in the data active = inhibition mostly above about 28%, no sharp cut-off; inactive = mostly below about 43%; also: 0% is about no effect
Numbers without * were called inactive; i = inactive; ? = inconclusive; . = no result given; [ ] = another dose, or the depositor's remark. Unless noted, calls follow the shape of the dose curve; as a rule, active = well fitted inhibition curve with a large enough effect; inconclusive = small, poorly fitted or top-dose-only effect, or another doubt; inactive = no such curve, though single readings can be large or run the other way.

SMILES	HCMV inh	Pf growth 96h	Pf growth 48h	Cycloheximide cs	Shiga toxin inh
CCOC(=O)c1sc(=NC(=O)c2cccs2)n(C)c1C	179.0	i	i	48.4*	95.9*
CN(C)C(CNC(=O)c1cccc(S(=O)(=O)N2CC3(C)CC2CC(C)(C)C3)c1)c1ccco1 (centres undefined)	-11.1	16.9%[5.75 µM]	?	0.7	-2.6
CC(C)(C)NC(=O)C(c1ccc(-c2ccccc2)cc1)N(C[C@H]1CC[C@@H]([C@@H]2CC[C@H](CO)O2)O1)C(=O)c1ccc2ccccc2c1 (some centres undefined)	-100.3*	.	.	.	.
O=C(Cc1csc(-c2cccc(Cl)c2)n1)Nc1cccc(S(=O)(=O)NC2=NCCC2)c1	?	5.2%	?	.	.
O=C(Nc1nc(-c2cccnc2)cs1)c1ccc([N+](=O)[O-])cc1	18.5	11.7µM*	4.65µM*	12.4	-1.4
CC(=O)c1cccc(NC(=O)C2CCCN2S(=O)(=O)c2ccccc2C(F)(F)F)c1 (centres undefined)	2.8	.	.	.	.
Cc1sc2nc3n(c(=O)c2c1C)CCCCC3	-17.2	?	16.9%	8.1	13.3
O=C(CN1C(=O)COc2ccc(S(=O)(=O)N3CCCCCC3)cc21)NCc1ccc(Cl)cc1	-24.1	.	.	.	.
COc1ccccc1N1CCN(C(=O)c2cc(CC(C)C)on2)CC1	-3.6	.	.	.	.
C=CCC1(CC=C)CCCN1C(=O)c1cc(COc2cccc(OC)c2)on1	0.0	-24.9%	?	-2.3	25.7
NC(=O)c1cc([N+](=O)[O-])c(Cl)cc1NCc1cccnc1	-21.7	69.3%	-19.0%	.	.
N#Cc1ccc(NC(=O)N2CCC(c3nc4c(nnn4Cc4cccc(Cl)c4)c(=O)[nH]3)CC2)cc1	3.5	7.38µM*	?	-2.1	12.9
COc1ccc2c(c1)-c1c(ssc1=S)C(C)(C)N2C(=O)CSC1=NCCS1	-80.5*	0.0%	0.0%	-2.4	-10.2
CC(C)(C)C1CCc2sc(C(=O)NNC(=O)CCl)cc2C1 (centres undefined)	-21.6	?	?	58.8*	109.3*
CN(CC(=O)NC1CCCc2ccccc21)S(=O)(=O)c1cccs1 (centres undefined)	-73.8*	?	-10.6%	2.1	-6.5
CCOC(=O)c1sc(=NC(=O)c2ccc(C)c(C)c2)n(C)c1C	23.6	20.4%	83.1%	63.0*	67.4*
CCc1nnc(NC(=O)c2ccc(Cl)c(S(=O)(=O)N3CCc4ccccc43)c2)s1	-36.2	?	.	0.6	-8.2
O=C1NC(=O)C(c2cn(-c3ccccc3)nc2-c2ccc(F)cc2)N1 (centres undefined)	-24.2	?	4.65µM*	-2.9	-5.5
CCOC(=O)N1CCC(NC(=O)CCc2c(C)nc3c(c(C)nn3C(C)(C)C)c2C)CC1	-73.0*	57.1%	11.7µM*	0.7	17.1
COCCNC(=O)Cn1nc(N2CCN(c3ccccc3OC)CC2)ccc1=O	1.6	.	.	.	.
Nc1nccc(N2CCCCC2)n1	-0.7	.	.	.	.
CC1CN(O)C2CCc3c(no[n+]3[O-])C12O (centres undefined)	-10.0	34.3%	14.3%	-0.9	-3.1
O=[N+]([O-])c1ccc(CS(=O)Cc2ccccc2)cc1 (centres undefined)	4.8	.	.	.	.
COc1cc(/C=C(\NC(=O)c2ccccc2)C(=O)NCCO)c([N+](=O)[O-])cc1OC	89.4	0.8%	5.3%	-2.7	-3.2
CC(O)(c1cccc(F)c1)c1nc(-c2cccc3cccnc23)cs1 (centres undefined)	2.7	.	.	.	.
SMILES	HCMV inh	Pf growth 96h	Pf growth 48h	Cycloheximide cs	Shiga toxin inh
O=S(=O)(c1ccc(NC(=S)NCc2ccco2)cc1)N1CCCC1	1.4	4.4%	-21.4%	1.2	-6.1
CC(=O)N1CCCc2cc(S(=O)(=O)N3CCN(c4ccccc4F)CC3)ccc21	-27.4	.	.	.	.
O=C(NC1CCCCC1)C(c1ccccc1)N1CCc2ccccc21 (centres undefined)	?	11.7µM*	.	-1.9	15.9
O=C(N/N=C/c1cc([N+](=O)[O-])ccc1O)c1cccc2ccccc12	-111.7*	26.5%	13.1µM*	-1.6	-4.8
CCOc1ccc(NC(=O)CSc2nnc(C3CC3)n2C)cc1	1.8	2.08µM*	-2.9%	-1.4	2.2
NC(=O)c1ccsc1NC(=O)CN1C(=O)NC2(CCCCC2)C1=O	-104.6*	7.3%	1.6%	.	.
CCCc1ccc(S(=O)(=O)N/N=C\c2ccc3c(c2)OCO3)cc1	4.4	?	2.9%	-2.7	4.3
O=C(NCc1ccccc1)C1CCCN(c2cnccn2)C1 (centres undefined)	-10.2	?	28.7%	9.6	1.0
COc1ccc(S(=O)(=O)Cc2ccc(C(=O)N3CCN(c4cccc(C)c4C)CC3)o2)cc1	-26.2	0.3%	?	-3.4	-6.1
Cc1nc2sc3c(c2c(=O)o1)CC(C)(C)OC3	24.1	14.7µM*	-3.1%	-0.9	-13.5
Cc1ccc(C)c(NC(=S)NNC(=O)c2csc(C(C)C)c2)c1	0.0	-5.8%	26.7%	18.5*	27.6
COc1ccc(NC(=O)O/N=C/c2ccc(Br)cc2)cc1	13.9	204.6%	25.0%	15.2	36.8
O=C(CSCC(=O)NC1CC1)Nc1ccc2ccccc2c1	28.7	?	13.1µM*	-2.7	-0.3
COc1ccc(C(=O)C(CN2CCOCC2)c2ccccc2)cc1 (centres undefined)	-99.5*	?	.	1.9	-6.9
CC(C)N1CCN(Cc2cccc(-n3cccn3)c2)CC1CCO (centres undefined)	11.5	-7.1%	9.3%	-1.7	9.9
Cc1nc2ccc(S(=O)(=O)N(CC(=O)Nc3ccc(Cl)cc3)Cc3ccccc3)cc2s1	-23.2	.	.	.	.
Cn1cnc2nc(Cl)nc(Cl)c21	-71.7*	.	.	.	.
CN(C)/C=C/C(=O)c1ccc(Cl)c([N+](=O)[O-])c1	-21.6	0.0%	-15.7%	20.5*	28.2
CC1=NNC(=O)/C1=C\c1cn(-c2ccccc2)nc1-c1ccc(F)cc1	.	53.5%	5.22µM*	1.1	21.6
Cc1cc(-c2ccc(C)c(S(=O)(=O)N(Cc3cccs3)C(C)C)c2)on1	-77.0*	.	.	.	.
COc1ccc(/C=C/C(=O)OCCC(C)C)cc1	.	13.5µM*	23.9%	33.7*	104.9*
CCCC(=O)NC(C)c1nc2ccccc2[nH]1 (centres undefined)	16.9	39.0%	0.0%	-2.3	5.6
CCOC(=O)c1[nH]ncc1CN1CCC(Cc2cccc(OC)c2)(C(=O)OCC)CC1	-19.9	14.3%	5.3%	-2.3	-4.3
O=C(CS(=O)(=O)c1cccc2nsnc12)Nc1ccccc1	5.6	.	.	.	.
Nc1c(Br)cc(Br)c2c1-c1ccc([N+](=O)[O-])cc1C2	-80.4*	.	.	.	.
Cc1ccc(C)c(NC(=S)NNC(=O)c2csc(C)c2C)c1	11.8	30.1%	15.2%	17.9*	22.0*
CN1CCN(C(c2ccc(F)cc2)c2nnnn2Cc2cccs2)CC1 (centres undefined)	-17.3	-3.1%	0.3%	-5.9	-7.6
CNCCc1ccc(OC)c(OC)c1	-3.4	69.8%	39.5%	-6.8	-3.6
Cc1ccccc1NC(=O)Cc1nc(COC(=O)c2ccc(Cl)nc2)cs1	-18.8	?	?	.	.

Screening results deposited in PubChem by National Center for Advancing Translational Sciences (NCATS).
